Laboratory results taken from PubChem BioAssay AID1159580 (chemical genetic matrix, 2015).
In all, about 5,500 compounds went through this assay and about 2,000 (36%) were called active. Not shown: some 18% with an inconclusive outcome. Cut-off read from the data, not from the text of the source: active = normalized growth mostly below about 0.91 (no sharp cut-off); inconclusive = no clear call, values can overlap the other calls; inactive = mostly above about 0.92. This is one part of the list.

Assay: chemical genetic growth profiling, strain panel (AID 1159580);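 note: tested at 20 µM; growth read once vehicle control cultures reached saturation at 30 °C; 1 = growth at the plate median or of vehicle wells; lower values mean less growth of the strain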
Details: growth OD

Measured: normalized growth

CCC1(CC)C(=O)C=CNC1=O
inactive: S. cerevisiae deletion strains, locus YJR066W, strain TOR1, stronger effect = lower value 0.961 | S. cerevisiae deletion strains, locus YKL009W, strain mrt4, stronger effect = lower value 1 | S. cerevisiae deletion strains, locus YKL068W, stronger effect = lower value 1 | S. cerevisiae deletion strains, locus YKL085W, strain MDH1 (second series), stronger effect = lower value 1 | S. cerevisiae deletion strains, locus YKL085W, strain MDH1, stronger effect = lower value 1 | S. cerevisiae deletion strains, locus YKL160W, strain elf1, stronger effect = lower value 0.992 | S. cerevisiae deletion strains, locus YKL190W, strain CNB1, stronger effect = lower value 1 | S. cerevisiae deletion strains, locus YKR001C, strain vps1, stronger effect = lower value 0.983 | S. cerevisiae deletion strains, locus YKR026C, strain gcn3, stronger effect = lower value 0.97 | S. cerevisiae deletion strains, locus YKR091W, strain srl3, stronger effect = lower value 1 | S. cerevisiae deletion strains, locus YLL001W, strain dnm1, stronger effect = lower value 0.985 | S. cerevisiae deletion strains, locus YLL026W, stronger effect = lower value 0.99 | S. cerevisiae deletion strains, locus YLL041C, strain sdh2, stronger effect = lower value 0.985 | S. cerevisiae deletion strains, locus YLR027C, strain aat2, stronger effect = lower value 0.996 | S. cerevisiae deletion strains, locus YLR039C, strain RIC1, stronger effect = lower value 1.01 | S. cerevisiae deletion strains, locus YLR058C, strain SHM2, stronger effect = lower value 1.01 | S. cerevisiae deletion strains, locus YLR102C, strain apc9, stronger effect = lower value 1.01 | S. cerevisiae deletion strains, locus YLR113W, strain HOG1, stronger effect = lower value 0.988 | S. cerevisiae deletion strains, locus YLR221C, strain rsa3, stronger effect = lower value 1.01 | S. cerevisiae deletion strains, locus YLR258W, strain gsy2, stronger effect = lower value 1.01 | S. cerevisiae deletion strains, locus YLR262C, strain YPT6 (second series), stronger effect = lower value 1.02 | S. cerevisiae deletion strains, locus YLR262C, strain YPT6, stronger effect = lower value 1.01 | S. cerevisiae deletion strains, locus YLR268W, strain sec22, stronger effect = lower value 1.01 | S. cerevisiae deletion strains, locus YLR320W, strain mms22, stronger effect = lower value 1.02 | S. cerevisiae deletion strains, locus YLR330W, strain CHS5, stronger effect = lower value 1.01 | S. cerevisiae deletion strains, locus YLR342W, strain FKS1 (second series), stronger effect = lower value 1.06 | S. cerevisiae deletion strains, locus YLR342W, strain FKS1, stronger effect = lower value 1.01 | S. cerevisiae deletion strains, locus YLR357W, strain rsc2, stronger effect = lower value 1 | S. cerevisiae deletion strains, locus YLR370C, strain arc18, stronger effect = lower value 0.997 | S. cerevisiae deletion strains, locus YLR371W, strain rom2, stronger effect = lower value 1.01 | S. cerevisiae deletion strains, locus YLR384C, strain iki3, stronger effect = lower value 0.995 | S. cerevisiae deletion strains, locus YLR418C, strain cdc73, stronger effect = lower value 1.02 | S. cerevisiae deletion strains, locus YML016C, strain PPZ1, stronger effect = lower value 1 | S. cerevisiae deletion strains, locus YML032C, strain rad52, stronger effect = lower value 0.997 | S. cerevisiae deletion strains, locus YML120C, strain ndi1, stronger effect = lower value 0.994 | S. cerevisiae deletion strains, locus YML124C, strain tub3, stronger effect = lower value 1.01 | S. cerevisiae deletion strains, locus YMR058W, strain fet3, stronger effect = lower value 0.989 | S. cerevisiae deletion strains, locus YMR078C, strain ctf18, stronger effect = lower value 1.01 | S. cerevisiae deletion strains, locus YMR125W, strain sto1, stronger effect = lower value 0.973 | S. cerevisiae deletion strains, locus YMR129W, stronger effect = lower value 0.991 | S. cerevisiae deletion strains, locus YMR205C, strain PFK2, stronger effect = lower value 1.05 | S. cerevisiae deletion strains, locus YMR223W, strain ubp8, stronger effect = lower value 1.02 | S. cerevisiae deletion strains, locus YMR231W, strain pep5, stronger effect = lower value 0.998 | S. cerevisiae deletion strains, locus YMR263W, strain SAP30, stronger effect = lower value 0.995 | S. cerevisiae deletion strains, locus YMR307W, strain GAS1, stronger effect = lower value 1.01 | S. cerevisiae deletion strains, locus YNL067W, strain RPL9B, stronger effect = lower value 0.981 | S. cerevisiae deletion strains, locus YNL071W, strain lat1, stronger effect = lower value 0.994 | S. cerevisiae deletion strains, locus YNL128W, strain TEP1, stronger effect = lower value 1.03 | S. cerevisiae deletion strains, locus YNL183C, strain NPR1, stronger effect = lower value 0.958 | S. cerevisiae deletion strains, locus YNL209W, strain ssb2, stronger effect = lower value 1 | S. cerevisiae deletion strains, locus YNL233W, strain BNI4, stronger effect = lower value 0.978 | S. cerevisiae deletion strains, locus YNL248C, strain rpa49, stronger effect = lower value 0.96 | S. cerevisiae deletion strains, locus YNL250W, strain rad50, stronger effect = lower value 1.02 | S. cerevisiae deletion strains, locus YNL271C, strain bni1, stronger effect = lower value 1.01 | S. cerevisiae deletion strains, locus YNL298W, strain CLA4, stronger effect = lower value 1 | S. cerevisiae deletion strains, locus YNL307C, strain MCK1, stronger effect = lower value 1.02 | S. cerevisiae deletion strains, locus YNL322C, strain KRE1 (second series), stronger effect = lower value 0.992 | S. cerevisiae deletion strains, locus YNL322C, strain KRE1, stronger effect = lower value 0.999 | S. cerevisiae deletion strains, locus YNR049C, strain mso1, stronger effect = lower value 0.994 | S. cerevisiae deletion strains, locus YNR052C, strain pop2, stronger effect = lower value 1.01 | S. cerevisiae deletion strains, locus YOL006C, strain TOP1, stronger effect = lower value 0.966 | S. cerevisiae deletion strains, locus YOL012C, strain htz1 0.962 | S. cerevisiae deletion strains, locus YOL147C, strain pex11, stronger effect = lower value 1.01 | S. cerevisiae deletion strains, locus YOR001W, strain rrp6, stronger effect = lower value 0.971 | S. cerevisiae deletion strains, locus YOR061W, strain CKA2, stronger effect = lower value 1.01 | S. cerevisiae deletion strains, locus YOR069W, strain VPS5, stronger effect = lower value 1.01 | S. cerevisiae deletion strains, locus YOR070C, strain gyp1, stronger effect = lower value 1 | S. cerevisiae deletion strains, locus YOR080W, strain dia2, stronger effect = lower value 0.999 | S. cerevisiae deletion strains, locus YOR083W, strain WHI5, stronger effect = lower value 0.984 | S. cerevisiae deletion strains, locus YOR106W, strain vam3, stronger effect = lower value 1.01 | S. cerevisiae deletion strains, locus YOR136W, strain idh2, stronger effect = lower value 0.994 | S. cerevisiae deletion strains, locus YOR144C, strain elg1, stronger effect = lower value 1 | S. cerevisiae deletion strains, locus YOR184W, strain ser1, stronger effect = lower value 1.02 | S. cerevisiae deletion strains, locus YOR231W, strain MKK1, stronger effect = lower value 0.98 | S. cerevisiae deletion strains, locus YOR265W, strain rbl2, stronger effect = lower value 0.996 | S. cerevisiae deletion strains, locus YOR270C, strain vph1, stronger effect = lower value 0.994 | S. cerevisiae deletion strains, locus YOR290C, strain snf2, stronger effect = lower value 0.965 | S. cerevisiae deletion strains, locus YOR316C, strain cot1, stronger effect = lower value 1.01 | S. cerevisiae deletion strains, locus YPL051W, strain arl3, stronger effect = lower value 0.985 | S. cerevisiae deletion strains, locus YPL078C, strain atp4, stronger effect = lower value 0.968 | S. cerevisiae deletion strains, locus YPL106C, strain sse1, stronger effect = lower value 1 | S. cerevisiae deletion strains, locus YPL240C, strain hsp82, stronger effect = lower value 1.02 | S. cerevisiae deletion strains, locus YPL256C, strain CLN2, stronger effect = lower value 1.01 | S. cerevisiae deletion strains, locus YPR119W, strain clb2, stronger effect = lower value 1 | S. cerevisiae deletion strains, locus YPR141C, strain kar3, stronger effect = lower value 1 | S. cerevisiae deletion strains, locus YPR163C, strain tif3, stronger effect = lower value 1.01 | S. cerevisiae deletion strains, locus YPR167C, strain met16, stronger effect = lower value 1.01 | S. cerevisiae deletion strains, strain wtn01, stronger effect = lower value 1.02 | S. cerevisiae strains, strain wild type, stronger effect = lower value 0.996
